According to PubChem BioAssay AID547 (Emory University Molecular Libraries Screening Center, 2006):
Among all 1,300 compounds or so, about 10 (0.8%) were called active. The rule behind the calls is not given here. The entries come from a sample that favours actives as a whole.

These compounds were tested against Chaperone protein DnaK (Escherichia coli (strain K12)) (UniProt P0A6Y8) (assay: E. coli DnaK chaperone inhibitors, primary screen, luminescence, E. coli K12 (AID 547;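 note: tested at 10 µM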)). Conditions: DnaK chaperone assay, luminescence read-out; stronger effect = lower value.
For `Fc1ccc([C@@H]2CCNC[C@H]2COc2ccc3c(c2)OCO3)cc1`, the luminescence was 2.9e+06 cps (inactive). For `N[C@@H](Cc1c[nH]c2ccccc12)C(=O)O`, the luminescence was 2.2e+06 cps (inactive). In the case of `O=C(O)/C=C/c1cnc[nH]1`, the luminescence is reported as 2.2e+06 cps (inactive). With `O=Nc1c(-c2c(O)[nH]c3ccccc23)[nH]c2ccccc12` the luminescence was 2.9e+06 cps (inactive). With `OCC1NC[C@@H](O)C(O)[C@@H]1O` (stereo not given in full) the luminescence was 2.4e+06 cps (inactive). In the case of `CCCC1O[C@@H]2C[C@H]3[C@@H]4CCC5=CC(=O)C=C[C@]5(C)[C@H]4[C@@H](O)C[C@]3(C)[C@]2(C(=O)CO)O1` (stereo not given in full), the luminescence is reported as 2.4e+06 cps (inactive). In the case of `C=CCc1ccccc1OCC(O)CNC(C)C` (stereo not given), the luminescence is reported as 2.8e+06 cps (inactive). `CCCCOc1cc(CC2CNC(=O)N2)ccc1OC` (stereo not given) was tested, and the luminescence was 2.5e+06 cps (inactive). For `C=C[C@H]1CN2CCC1C[C@@H]2[C@@H](O)c1ccnc2ccc(OC)cc12` (stereo not given in full), the luminescence was 2.3e+06 cps (inactive). With `NC1(C(=O)O)CCc2cc(C(=O)O)ccc21` (stereo not given) the luminescence was 2.8e+06 cps (inactive). With `NC(=O)c1ccccc1` the luminescence was 2.5e+06 cps (inactive). In the case of `OC[C@H]1O[C@@H](n2cnc3c(Nc4ccccc4)ncnc32)C(O)[C@H]1O` (stereo not given in full), the luminescence is reported as 2.3e+06 cps (inactive). In the case of `COc1ccc(CCN(C)CCCC(C#N)(c2cc(OC)c(OC)c(OC)c2)C(C)C)cc1OC` (stereo not given), the luminescence is reported as 2.5e+06 cps (inactive). For `Oc1cc(O)c2c(c1)O[C@H](c1ccc(O)c(O)c1)[C@@H](O)C2`, the luminescence was 2.8e+06 cps (inactive). In the case of `C[C@]12C=CC(=O)C=C1CC[C@@H]1C2=CC[C@]2(C)[C@@H](C(=O)CN3CCN(c4cc(N5CCCC5)nc(N5CCCC5)n4)CC3)CC[C@@H]12`, the luminescence is reported as 2.4e+06 cps (inactive). In the case of `CN(C)CCC(c1ccc(Cl)cc1)c1ccccn1` (stereo not given), the luminescence is reported as 2.6e+06 cps (inactive). In the case of `O=c1cc(O)cc(/C=C/c2ccc(O)c(O)c2)o1`, the luminescence is reported as 2.5e+06 cps (inactive). For `COc1ccccc1N1CCN(CCN2C(=O)CC3(CCCC3)CC2=O)CC1`, the luminescence was 3.1e+06 cps (inactive). `C=Cc1c(C)c2cc3[nH]c(cc4nc(cc5nc(cc1[nH]2)C(C)=C5CCC(=O)O)C(CCC(=O)O)=C4C)c(C)c3C=C` was tested, and the luminescence was 2e+06 cps (inactive). With `CCOC(=O)C1=C[C@]2(CC)CCCN3CCc4c(n1c1ccccc41)[C@@H]32` the luminescence was 2.3e+06 cps (inactive). `O=C1N=C(O)CN1/N=C/c1ccc(-c2ccc([N+](=O)[O-])cc2)o1` was tested, and the luminescence was 3e+06 cps (inactive). `NC(=O)N1c2ccccc2C=Cc2ccccc21` was tested, and the luminescence was 2.7e+06 cps (inactive). In the case of `N[C@@H](CC(=O)O)C(=O)O`, the luminescence is reported as 2.4e+06 cps (inactive). `Cn1c(=O)c2c(nc(/C=C/c3cccc(Cl)c3)n2C)n(C)c1=O` was tested, and the luminescence was 2.6e+06 cps (inactive). With `CCSC(=N)N` the luminescence was 2.4e+06 cps (inactive). In the case of `C[C@]12CC[C@@H]3c4ccc(O)cc4CC[C@H]3[C@@H]1CC[C@@H]2O`, the luminescence is reported as 2.9e+06 cps (inactive). With `CC(C)NCC(O)c1ccc(NS(C)(=O)=O)cc1` (stereo not given) the luminescence was 2.3e+06 cps (inactive). With `Nc1ncnc2c1nc(Sc1ccc(Cl)cc1)n2C1OC2COP(=O)(O)O[C@@H]2[C@@H]1O` (stereo not given in full) the luminescence was 2.7e+06 cps (inactive). With `O=c1n(CCCN2CCN(c3cccc(Cl)c3)CC2)nc2ccccn12` the luminescence was 2.5e+06 cps (inactive). For `Nn1nnc2ccccc21`, the luminescence was 2.9e+06 cps (inactive). `N[C@@H](Cc1cnc[nH]1)C(=O)O` was tested, and the luminescence was 2.9e+06 cps (inactive). In the case of `Cc1nc2n(c(=O)c1CCN1CCC(c3noc4cc(F)ccc34)CC1)CCCC2`, the luminescence is reported as 2.6e+06 cps (inactive). For `NC(N)=NCCSSCCN=C(N)N`, the luminescence was 3e+06 cps (inactive). With `NC(=O)CC[C@H](N)C(=O)O` the luminescence was 2.9e+06 cps (inactive). In the case of `CCCCCCCCCCCCCCCCOCC(COCC(F)(F)F)OP(=O)(O)OCO` (stereo not given), the luminescence is reported as 2.4e+06 cps (inactive). For `O=C1C2C=CC=CC2=NC(=S)N1CCN1CCC(=C(c2ccc(F)cc2)c2ccc(F)cc2)CC1` (stereo not given), the luminescence was 2.9e+06 cps (inactive). With `OCc1ccc(-c2nn(Cc3ccccc3)c3ccccc23)o1` the luminescence was 2.1e+06 cps (inactive). With `O=c1[nH]c2cc([N+](=O)[O-])c([N+](=O)[O-])cc2[nH]c1=O` the luminescence was 3e+06 cps (inactive). For `O=C(O)CNC(=O)C(CS)Cc1ccccc1` (stereo not given), the luminescence was 2.3e+06 cps (inactive). For `COc1ccc(/C=C/C(=O)Nc2ccccc2C(=O)O)cc1OC`, the luminescence was 1.6e+06 cps (active). In the case of `CC(C)OC(=O)C(C)(C)Oc1ccc(C(=O)c2ccc(Cl)cc2)cc1`, the luminescence is reported as 2.9e+06 cps (inactive). With `CN(C)c1nc(N(C)C)nc(N(C)C)n1` the luminescence was 2.4e+06 cps (inactive). With `CCCCCCCC/C=C\CCCCCCCC(=O)NCCO` the luminescence was 2.9e+06 cps (inactive). For `CCCCCCCC/C=C\CCCCCCCC(=O)NCCc1ccc(O)c(O)c1`, the luminescence was 1.5e+06 cps (active). With `O=C(Nc1ccccc1)c1cc([N+](=O)[O-])ccc1Cl` the luminescence was 2.6e+06 cps (inactive). `CCCCCCCCCCCCCCCCCC(=O)NCC(COP(=O)([O-])OCC[N+](C)(C)C)OCC` (stereo not given) was tested, and the luminescence was 2.8e+06 cps (inactive). In the case of `CC[N+](C)(C)Cc1ccccc1Br`, the luminescence is reported as 2.5e+06 cps (inactive). With `C#C[C@]1(O)CC[C@H]2[C@@H]3CCC4=Cc5oncc5CC4(C)[C@H]3CCC21C` (stereo not given in full) the luminescence was 3e+06 cps (inactive). In the case of `O=C(O)c1ccccc1Nc1ccccc1`, the luminescence is reported as 2.2e+06 cps (inactive). With `Nc1nc(Cl)nc2c1ncn2[C@@H]1O[C@H](CO)[C@H](O)C1O` (stereo not given in full) the luminescence was 2.7e+06 cps (inactive). For `NCCCCCC(=O)O`, the luminescence was 2.3e+06 cps (inactive). `CC(N)(Cc1ccc(O)c(O)c1)C(=O)O` (stereo not given) was tested, and the luminescence was 2.3e+06 cps (inactive). `NCCS` was tested, and the luminescence was 2.4e+06 cps (inactive). In the case of `c1ccc(-c2ccccn2)nc1`, the luminescence is reported as 2.6e+06 cps (inactive). With `CCC1(O)CC2CN(CCc3c([nH]c4ccccc34)[C@@](C(=O)OC)(c3cc4c(cc3OC)N(C)C3[C@]45CCN4CC=C[C@@](CC)([C@@H](OC(C)=O)[C@]3(O)C(=O)OC)[C@H]45)C2)C1` (stereo not given in full) the luminescence was 2.4e+06 cps (inactive). With `CN1Cc2c(N)cccc2C(c2ccccc2)C1` (stereo not given) the luminescence was 2.2e+06 cps (inactive). `CCCCCCC/C=C\CCCCCCCCC(=O)O` was tested, and the luminescence was 1.7e+06 cps (active). For `N#Cc1cc2nc(O)c(O)nc2cc1[N+](=O)[O-]`, the luminescence was 2.8e+06 cps (inactive). With `CCn1c(=O)[nH]c2cc(Cl)c(Cl)cc21` the luminescence was 3.1e+06 cps (inactive). `N.N.O=C(O)C1(C(=O)O)CCC1.[Pt+2]` was tested, and the luminescence was 2.5e+06 cps (inactive). In the case of `CN=C(N)NCCC[C@H](N)C(=O)O`, the luminescence is reported as 2.2e+06 cps (inactive). With `Cc1ccc(N(CC2=NCCN2)c2cccc(O)c2)cc1` the luminescence was 2.5e+06 cps (inactive). `O=C(O)C1=CCCNC1` was tested, and the luminescence was 2.8e+06 cps (inactive). `O=C1NC(O)=NC1(c1ccccc1)c1ccccc1` was tested, and the luminescence was 2.6e+06 cps (inactive). For `CC#C[C@]1(O)CC[C@H]2[C@@H]3CCC4=CC(=O)CCC4=C3[C@@H](c3ccc(N(C)C)cc3)C[C@@]21C`, the luminescence was 2e+06 cps (inactive). `O=c1ccc2c(OCCCCc3ccccc3)c3ccoc3cc2o1` was tested, and the luminescence was 2.8e+06 cps (inactive). For `O=C(c1ccc(F)cc1)C1CCN(CCn2c(=O)[nH]c3ccccc3c2=O)CC1`, the luminescence was 1.7e+06 cps (active). In the case of `CNC(=O)[C@H]1O[C@@H](n2cnc3c(N)ncnc32)C(O)[C@H]1O` (stereo not given in full), the luminescence is reported as 2.5e+06 cps (inactive). `O=C(O)CC1CCCc2ccccc2C1O` (stereo not given) was tested, and the luminescence was 2.7e+06 cps (inactive). `COc1cccc(-c2cc(=O)c3ccccc3o2)c1N` was tested, and the luminescence was 2.2e+06 cps (inactive). With `Nc1ccc(N2C(=O)c3ccccc3C2=O)c(Cl)c1` the luminescence was 2.7e+06 cps (inactive). In the case of `CCCCCCCCCCC/C=C\C(C)(C)/C=C\CCCC(=O)O`, the luminescence is reported as 2.3e+06 cps (inactive). `CC(N)=NCCC[C@H](N)C(=O)O` was tested, and the luminescence was 2.6e+06 cps (inactive). `CN(C)C/C=C(/c1ccc(Br)cc1)c1cccnc1` was tested, and the luminescence was 1.8e+06 cps (inactive). In the case of `CCCCN1CCC(COC(=O)c2cc(Cl)c(N)c3c2OCCO3)CC1`, the luminescence is reported as 2.2e+06 cps (inactive). With `CCC(NC(C)C)C(O)c1ccc(O)c(O)c1` (stereo not given) the luminescence was 2.2e+06 cps (inactive). In the case of `Cc1cc(C)c(NC(=O)C[C@H](CC(=O)O)c2cccc3ccccc23)c(C(=O)N2CCC3(CCCC3)CC2)c1`, the luminescence is reported as 2.4e+06 cps (inactive). For `Cc1c(C)c2c(c(C)c1O)CCC(C)(CN1CCN(c3cc(N4CCCC4)nc(N4CCCC4)n3)CC1)O2` (stereo not given), the luminescence was 2.6e+06 cps (inactive). `Cc1ccc(C(=O)O[C@H](C(=O)O)[C@H](OC(=O)c2ccc(C)cc2)C(=O)O)cc1` (tested in a mixture with another compound) was tested, and the luminescence was 2.5e+06 cps (inactive). In the case of `CC(=O)O[C@H]1CC2(C)[C@@H](C[C@@H](O)[C@H]3[C@@]4(C)CC[C@@H](O)[C@@H](C)[C@@H]4CC[C@@]32C)C1=C(CCC=C(C)C)C(=O)O` (stereo not given in full), the luminescence is reported as 2.8e+06 cps (inactive). `CC(C)(C)NCC(O)COc1nsnc1N1CCOCC1` (stereo not given) was tested, and the luminescence was 2.3e+06 cps (inactive). For `C=C[C@H]1CN2CCC1C[C@H]2[C@H](O)c1ccnc2ccc(OC)cc12` (stereo not given in full), the luminescence was 2.4e+06 cps (inactive). For `Cc1cc(N)c2ccccc2[n+]1CCCCCCCCCCCCCC[n+]1c(C)cc(N)c2ccccc21`, the luminescence was 3e+06 cps (inactive). With `CCn1c(=O)c2[nH]c(-c3ccccc3)nc2n(CC)c1=O` the luminescence was 2.8e+06 cps (inactive). In the case of `COC(=O)C(N)Cc1ccc(Cl)cc1` (stereo not given), the luminescence is reported as 2.2e+06 cps (inactive).
